14 molecules from PubChem BioAssay (NCATS) can be followed below.

Experiment [1] concerns the target Calcium and integrin-binding protein 1 (Homo sapiens) (UniProt Q99828). Briefly: Confirmatory qHTS for Identification of Calcium Integrin Binding Protein 1 (CIB1) Competitor (AID 1508617). Note: nearly all actives have a fitted effect of over 65% in size. As to conditions: CIB1 binding competition assay, biochemical qHTS; series mostly up to 114 µM. The gist of the method: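 Fluorescence polarization competition: CIB1-GST (1 uM final) in 5 mM HEPES pH 7.4, 125 mM NaCl, 5 mM CaCl2, 0.01% Tween20 preincubated 15 min RT with compound (up to 114 uM), then FITC-alphaIIb peptide (100 nM) added, 15 min RT.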
(In general: Quantitative high-throughput screening tests each substance at several concentrations.)

Experiment [2] has the same target. Briefly: Primary qHTS for Identification of Calcium Integrin Binding Protein 1 (CIB1) Competitor (AID 1508620).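 Note: GST tagged CIB1 binding a fluorescein labelled alphaIIb integrin peptide tracer; top concentration of the series differs between compounds.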 Particulars: CIB1-GST / FITC-alphaIIb peptide fluorescence polarization; series mostly up to 57.7 µM. The gist of the method: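 Fluorescence polarization competition: CIB1-GST (1 uM final) preincubated with compound 15 min at room temperature, then FITC-labeled alphaIIb peptide (100 nM final) added for another 15 min. Polarization read at Ex 480/Em 540.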

Experiment [3] is described as follows: Primary qHTS for inhibitors of La Crosse Virus (LACV) - induced cell death in SH-SY5Y cells (AID 1508616).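 Note: top concentration of the series differs between compounds; higher means more rescue of cells from virus-induced death.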 Particulars: SH-SY5Y LACV cytopathicity rescue, ATP luminescence, 6 d; series mostly up to 4.29 µM. The gist of the method:
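Screening measures cell viability in LACV-infected SH-SY5Y cultures. Compound was added before virus (0.01 MOI), and ATP was detected by luminescence 6 days later.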

Experiment [4] is described as follows: Counterscreen qHTS for small molecule stabilizers of the endoplasmic reticulum resident proteome: GLuc-NoTag assay (AID 1508627). Note: potency is the fitted concentration of half-maximal effect. Particulars: Gaussia luciferase NoTag secretion counterscreen, luminescence, thapsigargin 100 nM for final 4 h; series mostly up to 76.4 µM. The gist of the method: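 Secreted GLuc lacking the SERCaMP modification is measured in SH-SY5Y cells exposed to compound for 19 h and then to thapsigargin (100 nM, 4 h) to deplete ER calcium; hits retested at 11 concentrations, up to 76.6 uM.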
(In general: A counterscreen serves to expose hits that act by an unwanted route or on another target.)

The nature of experiment [5]: Confirmatory qHTS for small molecule stabilizers of the endoplasmic reticulum resident proteome: Secreted ER Calcium Modulated Protein (SERCaMP) assay (AID 1508628). Note: nearly all actives have a fitted effect of over 40% in size. As to conditions: SERCaMP secreted luciferase ER calcium/proteostasis reporter; series mostly up to 76.3 µM. The text has this: Assay Provider: Brandon K. Harvey Ph.D.
National Institute on Drug Abuse, National Institutes of Health, Baltimore, MD
Endoplasmic reticulum (ER) dysregulation is associated with human pathologies including neurodegenerative, cardiovascular, muscular, and diabetic conditions. Maintenance of ER calcium is critical for functions of the ER and its depletion can lead to loss of ER resident proteins, in a process termed exodosis. Therapeutic compounds capable of attenuating the redistribution of ER proteins under pathological conditions may slow or stop disease progression. To identify such compounds, we performed a quantitative high-throughput screen (qHTS) using the SERCaMP assay, which monitors secretion of ER resident proteins triggered by calcium depletion.
SERCaMP was initially developed as a reporter of ER calcium homeostasis using a Gaussia luciferase with a modified signal peptide and carboxy-terminus (GLuc-SERCaMP), modifications that confer secretion of the reporter in response to ER calcium depletion (Henderson et al., 2014). The assay was used to screen 9,501 compounds, including a collection of drugs approved by the FDA (US), EMA (EU), NHI (Japan), and HC (Canada) regulatory agencies (Huang et al., 2011). Since the SERCaMP reporter reflects the exodosis phenomenon (Trychta et al., 2018a), compounds identified in the screen have the potential to prevent exodosis by different mechanisms such as stabilizing ER calcium or augmenting ERS retrieval.
1. Henderson, M.J., Wires, E.S., Trychta, K.A., Richie, C.T., and Harvey, B.K. (2014). SERCaMP: a carboxy-terminal protein modification that enables monitoring of ER calcium homeostasis. Mol Biol Cell 25, 2828-2839.
2. Huang, R., Southall, N., Wang, Y., Yasgar, A., Shinn, P., Jadhav, A., Nguyen, D.T., and Austin, C.P. (2011). The NCGC pharmaceutical collection: a comprehensive resource of clinically approved drugs enabling repurposing and chemical genomics. Sci Transl Med 3, 80ps16.
3. Trychta, K.A., Back, S., Henderson, M.J., and Harvey, B.K. (2018a). KDEL Receptors Are Differentially Regulated to Maintain the ER Proteome under Calcium Deficiency. Cell Rep 25, 1829-1840 e1826.
SEQUENCE No. (1, 2, 3, etc.); […] (e.g., Cells, Incubation, Reagent, etc.); VALUE and DESCRIPTION.
1; Reagent; 5 uL; 1000 SH-SY5Y cells per wells
3; Compound; 23 nL; Control inhibitor / compound library
5; Reagent; 100 nM; Thapsigargin
7; Reagent; 1 uL; 0.5x coelenterazine
8; Detection; Luminescence; ViewLux imaging system
NOTES (numbers refer to sequence above)
1; SH-SY5Y human neuroblastoma cells stably expressing GLuc-SERCaMP (SH-SY5Y-GLuc-ASARTDL) cells were seeded in 1,536 well white tissue culture treated plates (Corning, Cat# 7464) in DMEM-high glucose-sodium pyruvate (ThermoFisher Scientific, Cat #10569) supplemented with 10% bovine growth serum (Hyclone), 10 U/ml penicillin (Gibco), 10 ug/ml streptomycin (Gibco), and 20 mM HEPES.
2; Assay plates were incubated for 5 hour at 37C in a humidified incubator containing 5% CO2. […]
7; Gaussia luciferase in the medium was measured by adding 1 ul of 0.5x coelenterazine (final concentration 0.07x) prepared in Gaussia Luciferase Glow Assay Buffer (Pierce), without addition of the Cell Lysis Buffer Reagent.
8; Luminescence was measured using a ViewLux […] CCD imaging system (Perkin Elmer) equipped with clear filters. […]

Experiment [6] is described as follows: Cell Viability qHTS for small molecule stabilizers of the endoplasmic reticulum resident proteome (AID 1508629).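 Note: potency is the fitted concentration of half-maximal effect; compound exposure about 46 h in total before the viability read.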 As to conditions: cell viability counter-screen, 100 nM thapsigargin for final 4 h.
Experiment [7] can be described thus: Primary qHTS for small molecule stabilizers of the endoplasmic reticulum resident proteome: Secreted ER Calcium Modulated Protein (SERCaMP) assay (AID 1508630). As to conditions: SH-SY5Y GLuc-SERCaMP (Gaussia luciferase released on ER calcium loss) secretion, thapsigargin, luminescence; series mostly up to 38.4 µM. The gist of the method:
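The SH-SY5Y reporter protocol was run at 3 concentrations up to 38.3 uM (primary) or 11 concentrations (follow-up): 16 h compound, 100 nM thapsigargin for 4 h, then extracellular luciferase luminescence.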

Experiment [8] in a line: A High-Content qHTS Against Drug Library for the Identification of Small Molecules that Inhibit DYT1 Early Onset Primary Dystonia-Associated Cell Pathology (AID 1645839; calls by dose curve). Particulars: HEK293 Flp-In EGFP-delE TorsinA, punctate imaging, 48 h; series mostly up to 46.1 µM. The gist of the method: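 Induced EGFP-delE TorsinA cells are imaged after 48 h of compound treatment. Punctate fusion-protein distribution gives the %pathology value, while nuclei counts flag toxicity. Wild-type EGFP-hTOR1A cells define the normal pattern.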

For experiment [9], the target named is Single-stranded DNA cytosine deaminase (Homo sapiens) (UniProt Q9GZX7). Briefly: Validation qHTS assay for inhibitors of Activation Induced Cytidine Deaminase (AID): AID signal (AID 1347429). Particulars: Recombinant AID, FRET ssDNA deamination with UDG, fluorescence; series mostly up to 115 µM. The gist of the method:
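Compounds (up to 114 uM final) are tested against AID plus UDG using DJC20/DJC23 FRET substrate. Reactions incubate 4 hr at room temperature, receive NaOH for 30 min, and are read at Ex 540/Em 590 nm.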

Records with an inconclusive call do not appear. Entries that show only a call come without a potency. Calls of active or inactive are those of the source. Unless noted, calls come from the whole dose curve; as a rule, active = well fitted curve in the direction sought with a large enough effect; inconclusive = small, poorly fitted or top-dose-only effect, or another doubt; inactive = no such curve, though single readings can be large; an effect the other way counts as inactive or inconclusive.

Sequence of Calcium and integrin-binding protein 1 (Homo sapiens) (Q99828 whole entry, looked up): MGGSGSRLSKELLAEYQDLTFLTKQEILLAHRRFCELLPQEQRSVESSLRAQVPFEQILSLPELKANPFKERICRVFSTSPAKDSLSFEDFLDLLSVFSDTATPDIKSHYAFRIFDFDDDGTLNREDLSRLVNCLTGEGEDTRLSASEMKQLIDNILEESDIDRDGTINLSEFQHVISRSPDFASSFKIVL
Sequence of Single-stranded DNA cytosine deaminase (Homo sapiens) (Q9GZX7 whole entry, looked up): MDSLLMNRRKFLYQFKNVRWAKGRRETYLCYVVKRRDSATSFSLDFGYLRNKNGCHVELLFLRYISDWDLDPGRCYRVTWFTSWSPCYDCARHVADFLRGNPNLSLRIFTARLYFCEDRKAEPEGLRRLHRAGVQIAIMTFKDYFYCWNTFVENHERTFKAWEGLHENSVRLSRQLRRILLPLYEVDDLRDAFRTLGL

Turning to `C[C@H]1COC2=C1C(=O)C(=O)c1c2ccc2c1CCCC2(C)C`, in [1], the Potency result is “inactive”.
Regarding `N=C1SC(=Cc2ccc(-c3ccc4c(c3)C(=O)NC4=O)o2)C(=O)N1c1ccc(Br)cc1`, in experiment [2], the Potency result is “inactive”.
Take `CN1CCN(c2cccc(Nc3nc4c(-c5ccc(S(C)(=O)=O)cc5)cccn4n3)c2)CC1`: in [2], the Potency result was “inactive”.
Still for that read-out and setting: next, `Cc1ccc(NC(=O)Nc2cc(C(F)(F)F)ccc2F)cc1Nc1ccc2c(c1)NC(=O)C2=Cc1ccc[nH]1`: “inactive”.
With `O=C(CCCN1CCN(c2ccc(F)cc2)CC1)NC1c2ccccc2CSc2ccccc21` (stereo not given), the molecule was called inactive in experiment [3]. For the same molecule, the Potency result in [2] and in [5] was “inactive” in each case. The Potency in experiment [4] is 39.8 µM (active); in experiment [6] it was 25.1 µM (active).
Regarding `CN(C)CCCNC(=O)c1ccc(-c2cc(O)c3ncccc3c2)cc1`, the Potency result in [1] and in [2] was “inactive” each time.
On to `O=C(C=Cc1ccc(O)cc1)c1ccc(O)cc1O`, for which the Potency result in experiment [2] was “inactive”.
On the same count and under the same terms, the value for `CC(C)n1c(C=C[C@H](O)C[C@H](O)CC(=O)O)c(-c2ccc(F)cc2)c2ccccc21` was “inactive”; that for `CCOC(=O)[C@H](CCc1ccccc1)N[C@@H](C)C(=O)N1CCCC1C(=O)O` (stereo not given in full) was “inactive”.
For `COc1ccc(-c2nc3ccc(C4=NNC(=O)CC4C)cc3[nH]2)cc1` (stereo not given), the call in [3] was inactive. Besides, the Potency entry in [2] was “inactive”.
Regarding `COc1ccnc(CS(=O)c2nc3ccc(OC(F)F)cc3[nH]2)c1OC` (stereo not given), the molecule was classed as inactive in experiment [3] and in experiment [8]. The Potency result in experiment [2] and in experiment [7] was “inactive” each time.
As for `C[C@H]1O[C@@H](n2cc(F)c(=O)[nH]c2=O)[C@H](O)[C@H]1O`, the outcome in [9] was inactive. In experiment [7], the Potency entry is “inactive”.
Regarding `C[C@@]1(C(=O)Nc2ccc(F)nc2)CCCN1c1nc(Nc2cc(C3CC3)[nH]n2)c2cccn2n1`, the Potency result in experiment [2] is “inactive”.
On to `CN(C)CCN(Cc1ccc(Cl)cc1)c1ccccn1`, for which the outcome in [3] was inactive. The Potency result in experiment [2] was “inactive”.
